This excerpt belongs to a sample that is enriched for the strongest signals.
Key:
Experiment in all cases: glycan array binding signal (z-score within array); higher = stronger binding
Settings in all cases: glycan notation: IUPAC condensed, linker removed
[1] = target: Fuc(a1-2)Gal(b1-3)GalNAc(b1-3)Gal(a1-4)Gal(b1-4)Glc
Method in brief: (§1)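 Arrays were curated from the Consortium for Functional Glycomics database, 3228 in total, and kept only where the protein sequence was available. Binding is expressed as a within-array Z-score. This score was averaged across arrays of the same protein sequence at different concentrations or buffers and across linkers, and negative values can be read as non-binding.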

[2] = target: Fuc(a1-2)Gal(b1-4)GlcNAc(b1-2)Man(a1-3)[Fuc(a1-2)Gal(b1-4)GlcNAc(b1-2)Man(a1-6)]Man(b1-4)GlcNAc(b1-4)[Fuc(a1-6)]GlcNAc
Method in brief: as §1

[3] = target: Fuc(a1-2)Gal(b1-4)[Fuc(a1-3)]GlcNAc(b1-2)[Fuc(a1-2)Gal(b1-4)[Fuc(a1-3)]GlcNAc(b1-4)]Man(a1-3)[Fuc(a1-2)Gal(b1-4)[Fuc(a1-3)]GlcNAc(b1-2)Man(a1-6)]Man(b1-4)GlcNAc(b1-4)GlcNAc
Method in brief: as §1

[4] = target: Fuc(a1-2)Gal(b1-4)[Fuc(a1-3)]GlcNAc(b1-3)Gal(b1-4)[Fuc(a1-3)]GlcNAc
Method in brief: as §1

Fuc(a1-2)Gal6S(b1-4)Glc = target: Fuc(a1-2)Gal6S(b1-4)Glc
Method in brief: as §1

[5] = target: Fuc(a1-2)[Gal(a1-3)]Gal(b1-4)GlcNAc(b1-6)GalNAc
Method in brief: as §1

[6] = target: Fuc(a1-2)[GalNAc(a1-3)]Gal(b1-3)GalNAc(a1-3)[Fuc(a1-2)]Gal(b1-4)GlcNAc
Method in brief: as §1

[7] = target: Gal(a1-4)Gal(b1-4)GlcNAc(b1-2)Man(a1-3)[Gal(a1-4)Gal(b1-4)GlcNAc(b1-2)Man(a1-6)]Man(b1-4)GlcNAc(b1-4)GlcNAc
Method in brief: as §1

Gal(b1-3)GlcNAc(b1-2)Man = target: Gal(b1-3)GlcNAc(b1-2)Man
Method in brief: as §1

[8] = target: Gal(b1-3)GlcNAc(b1-2)Man(a1-3)[GlcNAc(b1-4)][Gal(b1-3)GlcNAc(b1-2)Man(a1-6)]Man(b1-4)GlcNAc(b1-4)GlcNAc
Method in brief: as §1

[9] = target: Gal(b1-3)GlcNAc(b1-2)[Gal(b1-3)GlcNAc(b1-6)]Man(a1-6)[Gal(b1-3)GlcNAc(b1-2)Man(a1-3)]Man(b1-4)GlcNAc(b1-4)GlcNAc
Method in brief: as §1

[10] = target: Gal(b1-3)GlcNAc(b1-3)Gal(b1-4)Glc
Method in brief: as §1

[11] = target: Gal(b1-3)GlcNAc(b1-3)Gal(b1-4)GlcNAc
Method in brief: as §1

[12] = target: Gal(b1-3)[Fuc(a1-4)]GlcNAc
Method in brief: as §1

[13] = target: Gal(b1-4)GlcNAc(b1-2)Man(a1-3)[GlcNAc(b1-2)Man(a1-6)]Man(b1-4)GlcNAc(b1-4)GlcNAc
Method in brief: as §1

[14] = target: Gal(b1-4)GlcNAc(b1-2)Man(a1-3)[GlcNAc(b1-4)][Gal(b1-4)GlcNAc(b1-2)Man(a1-6)]Man(b1-4)GlcNAc(b1-4)GlcNAc
Method in brief: as §1

[15] = target: Gal(b1-4)GlcNAc(b1-2)Man(a1-3)[Man(a1-6)]Man(b1-4)GlcNAc(b1-4)GlcNAc
Method in brief: as §1

[16] = target: Gal(b1-4)GlcNAc(b1-2)[Gal(b1-4)GlcNAc(b1-4)]Man(a1-3)[Gal(b1-4)GlcNAc(b1-2)[Gal(b1-4)GlcNAc(b1-6)]Man(a1-6)]Man(b1-4)GlcNAc(b1-4)GlcNAc
Method in brief: as §1

[17] = target: Gal(b1-4)GlcNAc(b1-3)Gal(b1-4)GlcNAc(b1-2)[Gal(b1-4)GlcNAc(b1-3)Gal(b1-4)GlcNAc(b1-6)]Man(a1-6)[Gal(b1-4)GlcNAc(b1-3)Gal(b1-4)GlcNAc(b1-2)Man(a1-3)]Man(b1-4)GlcNAc(b1-4)GlcNAc
Method in brief: as §1

[18] = target: Gal(b1-4)GlcNAc(b1-3)Gal(b1-4)GlcNAc(b1-3)Gal(b1-4)GlcNAc(b1-3)Gal(b1-4)GlcNAc(b1-2)Man(a1-3)[Gal(b1-4)GlcNAc(b1-3)Gal(b1-4)GlcNAc(b1-3)Gal(b1-4)GlcNAc(b1-3)Gal(b1-4)GlcNAc(b1-2)Man(a1-6)]Man(b1-4)GlcNAc(b1-4)[Fuc(a1-6)]GlcNAc
Method in brief: as §1

[19] = target: Gal(b1-4)GlcNAc(b1-3)[GlcNAc(b1-6)]Gal(b1-4)GlcNAc
Method in brief: as §1

Gal3S(b1-3)GlcNAc = target: Gal3S(b1-3)GlcNAc
Method in brief: as §1

[20] = target: Gal3S(b1-4)[Fuc(a1-3)]Glc6S
Method in brief: as §1

GalNAc6S(b1-4)GlcNAc = target: GalNAc6S(b1-4)GlcNAc
Method in brief: as §1

[21] = target: GlcNAc(a1-4)Gal(b1-4)GlcNAc
Method in brief: as §1

GlcNAc(b1-3)Man = target: GlcNAc(b1-3)Man
Method in brief: as §1

[22] = target: GlcNAc6S(b1-3)Gal(b1-4)GlcNAc
Method in brief: as §1

[23] = target: Man(a1-2)Man(a1-3)[Man(a1-2)Man(a1-6)]Man(a1-6)[Man(a1-2)Man(a1-2)Man(a1-3)]Man
Method in brief: as §1

[24] = target: Neu5Ac(a2-3)Gal(b1-3)GalNAc
Method in brief: as §1

[25] = target: Neu5Ac(a2-3)Gal(b1-3)GalNAc(b1-3)Gal(a1-4)Gal(b1-4)Glc
Method in brief: as §1

B1: PfulAvr4 2 (Pseudocercospora fuligena) (protein)
chain: HHHHHHDYKDDDDKAKPIKPFACPPKDFTTTKCQGPVDCLYANPLSCLGYIQCVCDDDACSTATPYAKSCPTGLAWVEKLKRCDGIKKSACPKKMYEGS
In the case of B1, the “glycan array binding signal (z-score)” value [1] is reported as 0.285, the “glycan array binding signal (z-score)” value [2] is reported as 2.88 and the “glycan array binding signal (z-score)” value [3] is reported as 4.77. The “glycan array binding signal (z-score)” value [4] was -0.355, the “glycan array binding signal (z-score)” value (Fuc(a1-2)Gal6S(b1-4)Glc) was -0.291 and the “glycan array binding signal (z-score)” value [5] was -0.178. For the same binder, the “glycan array binding signal (z-score)” value [6] was 3.28, the “glycan array binding signal (z-score)” value [7] was 1.43 and the “glycan array binding signal (z-score)” value (Gal(b1-3)GlcNAc(b1-2)Man) was -0.279. For the same binder, the “glycan array binding signal (z-score)” value [8] was 8.86, the “glycan array binding signal (z-score)” value [9] was -0.063 and the “glycan array binding signal (z-score)” value [10] was 0.144. For the same binder, the “glycan array binding signal (z-score)” value [11] was -0.311, the “glycan array binding signal (z-score)” value [12] was -0.218 and the “glycan array binding signal (z-score)” value [13] was -0.331. For the same binder, the “glycan array binding signal (z-score)” value [14] was -0.216, the “glycan array binding signal (z-score)” value [15] was 9.66 and the “glycan array binding signal (z-score)” value [16] was -0.113. For the same binder, the “glycan array binding signal (z-score)” value [17] was 4.76, the “glycan array binding signal (z-score)” value [18] was -0.233 and the “glycan array binding signal (z-score)” value [19] was 5.97. The “glycan array binding signal (z-score)” value (Gal3S(b1-3)GlcNAc) was -0.314, the “glycan array binding signal (z-score)” value [20] was -0.272 and the “glycan array binding signal (z-score)” value (GalNAc6S(b1-4)GlcNAc) was -0.276. The “glycan array binding signal (z-score)” value [21] was -0.432, the “glycan array binding signal (z-score)” value (GlcNAc(b1-3)Man) was 4.99 and the “glycan array binding signal (z-score)” value [22] was -0.273. The “glycan array binding signal (z-score)” value [23] was -0.359, the “glycan array binding signal (z-score)” value [24] was -0.292 and the “glycan array binding signal (z-score)” value [25] was -0.326.

— the supplement of paper PMC8728848
